# Compound activity (PubChem BioAssay)
# Shiga toxin inh = A qHTS for Small Molecule Inhibitors of Shiga Toxin | Vero cells, Shiga toxin protein synthesis inhibition reporter | inhibition, % at 38.7 µM | 9.2% of 290,000 active; in the data active = inhibition mostly above about 28%, no sharp cut-off; inactive = mostly below about 43%; also: 0% is about no effect
# Marburg entry inh = qHTS for inhibitors of binding or entry into cells for Marburg Virus. Potency, µM (highest dose often 37.8 µM), inactives show at the top dose activity change, negative = inhibition, most hits filed as inhibitors. 1.8% of 300,000 active. Marburg virus pseudotyped entry inhibition, cell reporter. AID 540276, 2011; calls by dose curve; tested in HEK293 cells; also: potency is read from the fitted curve at half-maximal effect; % is scaled to controls: 0 for no effect and ±100 for the full control effect
# LASV entry inh = qHTS for Inhibitors of binding or entry into cells for Lassa Virus; Lassa virus pseudotype entry inhibition, cell reporter; Potency, µM (doses to about 37.9 µM), inactives show at the top dose activity change, negative = inhibition, hits mostly inhibitors; 1.2% of 300,000 active; AID 540256, 2011; calls by dose curve; tested in HEK293 cells; also: potency is read from the fitted curve at half-maximal effect; % is scaled to controls: 0 for no effect and ±100 for the full control effect; nearly all actives have a fitted effect of over 50% in size
# Cycloheximide cs = Cycloheximide Counterscreen for Small Molecule Inhibitors of Shiga Toxin. cell reporter, cycloheximide protein synthesis inhibition counterscreen. max response, %. 12% of 300,000 active. AID 2314, 2010; in the data active = max response mostly above about 13%, no sharp cut-off; inactive = mostly below about 14%; also: read at 38.3 µM for the half of the compounds with a filed dose; 0% is about no effect
# * hit, by the source's call; i = inactive; ? = inconclusive; · = no result given; [ ] = another dose, or the depositor's remark. Rows were chosen to be rich in hits. Some 12% of all compounds tested hit in one or more screens of this group.
SMILES,Shiga toxin inh,Marburg entry inh,LASV entry inh,Cycloheximide cs
Cc1ccc2oc(-c3cccc(NC(=O)c4ccc(Br)o4)c3)nc2c1,38,18%,18%,26*
O=C(Nc1ccc(Br)cn1)C1CCCN1S(=O)(=O)c1ccccc1 (stereo unspecified),-4,-29%,-6%,0
O=C(Nc1nnc(S(=O)(=O)N2CCOCC2)s1)c1ccccc1,22,·,·,11*
C/C(=N\NC(=O)C(N)=O)c1ccc(O)cc1O,21,0%[46.1 µM],25%[46.1 µM],16*
Cc1c(C=O)c2ccccc2n1CC(=O)NC(C)c1ccccc1 (stereo unspecified),-5,?,-10%[46.1 µM],-3
CCCNC(=O)c1ccc(COc2ccc(C(C)(C)C)cc2)o1,94*,?,?,40*
O=C(NCCc1nc2ccccc2[nH]1)Nc1ccccc1,-16,14%,-4%,2
O=C1CN(c2nc(-c3cccnc3)nc3scc(-c4ccccc4)c23)CCN1,25,?,-24%,19*
CSc1ncccc1C(=O)Nc1ccc(OC(F)(F)F)cc1,15,-29%[46.1 µM],-6%,13*
Cc1ccc(OCCCCn2c(CCNC(=O)C(C)(C)C)nc3ccccc32)cc1,·,?,-18%[46.1 µM],·
COc1cc(NC(=S)N2CCCC(CO)C2)cc(OC)c1 (stereo unspecified),19,16%[46.1 µM],4%,0
Cc1cccc(NC(=O)CN2C(=O)COc3ccc(S(=O)(=O)Nc4ccccc4)cc32)c1C,·,·,6%[46.1 µM],·
Cc1cccc(N=Cc2[nH]c3ccc(Br)c(Cl)c3c2O)c1,63*,4%,-2%,15
CCn1c(C)cc(/C=C2\NC(=O)N(CC(=O)Nc3cccc(C)c3)C2=O)c1C,-11,-11%,?,1
CC(C)NC1CCC(Nc2ccnc3cc(Cl)ccc23)CC1 (stereo unspecified),·,2.8µM*,?,·
O=C(Nc1sc2c(c1C(=O)NCCCO)CCCC2)c1ccccc1,14,-8%[46.1 µM],-9%[46.1 µM],6
COc1cc(/C=C2\SC(=O)NC2=O)ccc1OCC(=O)N1CCOCC1,·,?,4%,·
O=C(N/N=C/C1CC2CCC1C2)c1ccc2c(c1)OCO2 (stereo unspecified),39*,-28%,-6%,41*
Cc1ccc(C(=O)Nc2nnc(S(=O)(=O)N(C)Cc3ccc(F)cc3)s2)cc1,·,·,4%[46.1 µM],·
COc1cccc(-c2nc(-c3ccncc3)no2)c1,121*,?,-12%[46.1 µM],35*
CCOC(=O)c1cc(C#N)c(Oc2cccc(C(F)(F)F)c2)nc1-c1ccccc1,25,?,?,0
C=CCOc1ccccc1CNc1ccc2c(c1)OCCO2,53*,?,11µM*,27*
CCOc1ccc2c(c1)-c1c(ssc1=S)C(C)(C)N2C(=O)c1ccco1,-9,5.2µM*,?,-2
Cc1c(C(=O)N2CCN(S(C)(=O)=O)CC2)oc2ccccc12,17,11%,-16%,9.2*
CCC(=NCCN1CCOCC1)c1c(O)n(-c2ccccc2C)c(=O)[nH]c1=O,-4,5%[46.1 µM],-5%,-2
SMILES,Shiga toxin inh,Marburg entry inh,LASV entry inh,Cycloheximide cs
O=c1oc2c3c4c(cc2cc1-c1nc2ccccc2[nH]1)CCCN4CCC3,·,0%,·,·
C(=N\Nc1nc(-c2ccccc2)cs1)/c1cccnc1,61*,?,?,46*
COC(=O)/C=C/C(=O)Nc1cccc(C(F)(F)F)c1,18,?,-10%,-2
CCc1c(C)nc2cc(-c3ccc(OC)c(OC)c3)nn2c1NCC1CC1,26,?,?,24
CN(Cc1ccccc1)C(=O)c1cc(-c2ccc(Br)cc2)on1,69*,-3%,23%,21*
COc1ccc2c(C)cc(Sc3nnnn3-c3ccccc3)nc2c1,-14,14%,0.79µM*,-7
CC(C)(C)C(=O)/C=C/c1ccc(Oc2ccccc2)cc1,120*,·,·,50*
COc1ccc(NC(=O)c2sc3nc(N4CCOCC4)c4c(c3c2N)CC(C(C)C)OC4)c(OC)c1 (stereo unspecified),-3,·,·,-1
COc1cccc(CNC(=O)Nc2cccs2)c1,64*,?,9%,33*
COC(=O)N/N=C\c1cccc(OC(=O)c2cccs2)c1,19,-3%[46.1 µM],3%[46.1 µM],10
COc1cccc(OC)c1C(=O)NC(=S)Nc1ccc2c(c1)OCCO2,42*,-22%[46.1 µM],-24%,34*
CCOC(=O)c1sc(NC(=O)CCCn2nc([N+](=O)[O-])cc2C)c(C(=O)OCC)c1C,-12,-21%,-8%,-6
COc1ccc(NC(=S)Nc2cc(C)[nH]n2)cc1Cl,90*,?,?,45*
Cc1cc(C)n2nc(-c3ccsc3-n3c(C)ccc3C)cc2n1,-10,?,1%,-2
CCCCOc1ccc(CSC(CC(=O)O)C(=O)O)cc1 (stereo unspecified),1,5%,-6%,-2
Cc1ccc(NC(=O)CN2C(=O)N/C(=C/c3ccccc3OCc3cccc(C(=O)O)c3)C2=O)cc1,48*,?,?,43*
COC(=O)C1CCN(C(=O)c2cc3ccccc3oc2=O)CC1,48*,?,?,33*
Cc1ccccc1-c1noc(-c2ccc(O)cc2)n1,65*,?,?,52*
O=C(Nc1ccc2c(c1)CCCN2C(=O)c1cccs1)c1c(F)cccc1F,-8,·,?,18
NC(=O)CCn1c2ccccc2c2ccccc21,9,6%[46.1 µM],14%,1
CCOC(=O)C1CCN(Cc2ccccc2C(F)(F)F)CC1,-16,10%,-2%,-1
COc1ccc(-c2cc(C)no2)cc1S(=O)(=O)N(C)c1ccc(C)cc1,-3,·,·,2
COc1ccc([C@]23Cc4cc(OC)c(OC)cc4C(O2)c2c(cc(-c4ccccc4)oc2=O)O3)cc1,i,·,·,-3
CCc1sc(-c2ccccc2)nc1C(=O)OC,12,·,·,10
Cc1cc(O)ccc1Nc1nc(-c2cccnc2)cs1,51*,?,5%,31*
SMILES,Shiga toxin inh,Marburg entry inh,LASV entry inh,Cycloheximide cs
COc1ccc(OC)c(CNC(=O)C2CCCCN2S(=O)(=O)c2ccc(F)cc2)c1 (stereo unspecified),·,·,4%[46.1 µM],·
CC1(C)CC(=O)C=C(NNC(=O)c2ccccc2O)C1,-16,-16%,-27%[14.3 µM],-2
NC(=O)c1c(NC(=O)c2ccccc2Cl)sc2c1CCC2,51*,·,·,38*
O=C(COC(=O)c1ccc2c(c1)OCCO2)NCCC1=CCCCC1,100*,26%,20%,23*
COc1ccc(OC)c(Cc2nnc(CCC(=O)NCc3ccc(C)s3)o2)c1,-6,2%[46.1 µM],1%[46.1 µM],7
COc1cc(C(=O)NCC2CCCO2)ccc1OCc1ccccc1Cl (stereo unspecified),37,-22%,-15%,16*
CCSc1nc(=S)n(-c2ccccc2)c(C)c1C(C)=O,-10,-3%,-1%,-4
COc1ccc(/C=C/C(=O)c2ccccc2)cc1COc1ccc(F)cc1,29,?,-36%,10
